Screening data deposited in PubChem BioAssay by several laboratories.
MEX-5 binding – C. elegans MEX-5 TCR-2 RNA binding activity. AID 1832. MEX-5/FITC-TCR2 RNA binding, fluorescence polarization; stronger effect = lower value. activity score (negative = inhibition of binding), % at 10 µM. Q9XUB2. actives 0.38% (n = 300,000);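 active = inhibition past about -25% in most replicates, and total fluorescence under double the plate's negative control median, limit read from the data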
LANA-H2B inh – blocks KSHV LANA binding to histone H2A/H2B. inhibition, % (concentration not given with the values). Q9QR71. actives 0.6% (n = 320,000). cell-free LANA-H2A/H2B peptide, fluorescence polarization; in the data active = inhibition mostly above about 10%, no sharp cut-off; inactive = mostly below about 6.7%
GLD-1 TGE inh – GLD-1-TGE RNA interaction inhibition (C. elegans); purified GLD-1 + fluorescein TGE RNA, fluorescence polarization; inhibition, % at 5.96 µM; actives 0.44% (n = 320,000);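 active = percent inhibition above a per-plate cutoff, the plate mean of test compounds plus 3 SD, cut at about 30% in these data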
Target sequence (Q17339 whole entry, looked up): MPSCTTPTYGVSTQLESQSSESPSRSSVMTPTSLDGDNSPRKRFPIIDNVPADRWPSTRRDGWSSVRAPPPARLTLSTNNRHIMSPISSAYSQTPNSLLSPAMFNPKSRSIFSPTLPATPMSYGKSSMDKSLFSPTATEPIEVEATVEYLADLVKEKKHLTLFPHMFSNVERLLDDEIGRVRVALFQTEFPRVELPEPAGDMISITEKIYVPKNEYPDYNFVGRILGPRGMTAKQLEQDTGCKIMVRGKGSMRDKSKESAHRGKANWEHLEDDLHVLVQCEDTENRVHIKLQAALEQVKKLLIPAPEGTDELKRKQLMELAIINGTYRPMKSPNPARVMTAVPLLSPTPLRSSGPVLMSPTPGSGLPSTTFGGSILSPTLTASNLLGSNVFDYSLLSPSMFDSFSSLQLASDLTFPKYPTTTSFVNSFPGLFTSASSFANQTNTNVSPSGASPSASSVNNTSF
MCL1 BIM primary – MCL1-BIM-BH3 interaction inhibition (human); actives 0.68% (n = 320,000); GST-MCL1 / FITC-Bim-BH3 fluorescence polarization; Q07820; inhibition, % at 10.9 µM; AID 2057;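 active = inhibition above the mean inhibition of all tested compounds plus 3 SD, set per campaign, cut at about 40% in these data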;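 also: higher means more loss of mP so more displacement of Bim peptide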
CR mimetic SO – yeast age-related superoxide inhibition as caloric restriction mimetic. S. cerevisiae aged cells, superoxide DHE fluorescence; stronger effect = lower value. superoxide response (% of plate mean), % at 10 µM. actives 0.18% (n = 330,000). AID 2690;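 active = superoxide response under a set limit, about three screen SD below normal, cut at about 65% in these data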;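 also: yeast aged for seven days with compound at 30 °C before DHE staining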
BCLXL inh – Bcl-xL (human) inhibition. GST-Bcl-xL / FITC-Bim BH3 peptide fluorescence polarization. AID 2129. inhibition, % at 10.9 µM. Q07817. actives 0.7% (n = 320,000);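 active = inhibition above the mean of all tested compounds plus 3 SD, cutoff set per campaign, cut at about 30% in these data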;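 also: inhibitors lower millipolarization by displacing the labeled peptide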
Superoxide pick – confirmation of caloric restriction mimetics inhibiting yeast age-related superoxide; shares compounds with CR mimetic SO; S. cerevisiae aging, superoxide DHE fluorescence; stronger effect = lower value; superoxide response (% of plate), % at 10 µM; actives 1% (n = 850);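 active = superoxide signal below 65% of the plate average of sample wells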;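 also: cells aged with compound for 7 days at 30 degrees C before staining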
DHE counter – counter-screen for compounds affecting DHE oxidation and fluorescence in yeast. shares compounds with CR mimetic SO. S. cerevisiae BY4741, flow cytometry; stronger effect = lower value. fluorescence response, % at 10 µM. 850 tested, under 10 active. AID 435000;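 active = fluorescence response below 15%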;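 also: lower means stronger quenching of DHE signal or ROS scavenging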
A number is an active result; 0 = inactive; - = no result shown. Most compounds without a hit are left out; they make up all but 1.9% or so of the library.

SMILES	MEX-5 binding	LANA-H2B inh	GLD-1 TGE inh	MCL1 BIM primary	CR mimetic SO	BCLXL inh	Superoxide pick	DHE counter
COc1cccc(-c2cc3nc(-c4ccccc4)cc(=O)n3[nH]2)c1	0	0	0	0	0	0	0	0
CCN(C(=O)CSc1nc2ccc(Cl)cc2[nH]1)C1CCS(=O)(=O)C1 (stereo unspecified)	-	0	0	-	0	-	-	-
CCOc1ccc(NC(=O)CCn2nc(C)c(S(=O)(=O)N3CCCCC3)c2C)cc1	0	0	0	0	58.3	0	0	0
O=C(CCNS(=O)(=O)c1ccccc1)NNC(=O)c1cccc(Cl)c1	-	0	0	-	0	-	-	-
COc1cccc(NC(=O)CCS(=O)(=O)c2ccc(Br)cc2)c1	0	0	0	0	50.1	0	0	0
CC1O[C@@H](OCC2O[C@@H](Oc3cc(O)c4c(c3)OC(c3ccc(O)cc3)CC4=O)[C@H](O)[C@@H](O)[C@@H]2O)[C@H](O)[C@H](O)[C@H]1O (stereo partly specified)	-	0	0	0	61.5	0	0	0
CC1=NN(c2ccccc2)C(=O)/C1=C\C=C1/N(C)c2ccccc2C1(C)C	0	0	0	0	0	0	-	-
Cc1noc(C)c1C(=O)N(CC(C)C)c1nc2ccccc2s1	0	0	0	0	60.8	0	0	0
NC(=O)c1ccc(NC(=O)Cc2ccc(S(=O)(=O)N3CCCCC3)cc2)cc1	-	0	0	0	0	0	-	-
CCNc1nc(NCC)nc(N/N=C/c2ccc(O)c(O)c2)n1	0	0	0	0	0	0	-	-
Cc1nc2cc(-c3ccccc3)[nH]n2c(=O)c1C	0	0	0	0	0	0	0	0
COc1ccc2c(c1)c1nnc(SC)nc1n2C	0	0	0	0	43.8	0	0	0
CCSc1nnc(NC(=O)C2CSC3(C)CCC(=O)N23)s1 (stereo unspecified)	-	0	0	-	0	-	-	-
CC1(C)Cc2cccc(OCC(=O)NCCc3ccccc3)c2O1	0	0	0	0	0	0	-	-
COc1ccc(/C=C/c2cccc[n+]2C)c(O)c1	0	0	0	0	0	0	-	-
O=C1/C(=C/c2ccc([N+](=O)[O-])cc2)Oc2cc(O)ccc21	0	0	-	-	0	-	-	-
O=c1cc(-c2ccccc2)nc2cc(-c3ccc(F)cc3)[nH]n12	0	0	0	0	0	0	0	0
Cc1cccn2c(CNCC3OCCc4ccccc43)c(C(=O)N3CCCCC3)nc12 (stereo unspecified)	0	0	0	0	0	0	-	-
Cc1cc(C(C)(C)C)cc(C)c1C[n+]1ccc2ccccc2c1	0	0	0	0	0	0	-	-
COc1cccc(OC)c1C(=O)OCc1c(-c2ccccc2)ncc2ccccc12	-	0	0	-	0	-	-	-
O=C(Cc1c(Cl)cccc1Cl)OCC(=O)N1CCOCC1	-	0	0	-	0	-	-	-
CC(C)CNC(=S)NNC(=O)c1csc2c1CCC(C)C2 (stereo unspecified)	0	0	0	0	59.1	0	0	0
CNC(=O)c1c(NC(=O)c2ccc(S(=O)(=O)N(C)c3ccccc3)cc2)sc2c1CCN(C(C)C)C2	0	0	0	0	54.2	0	0	0
O=C(CCN1C(=O)/C(=C/c2ccco2)SC1=S)Nc1ccc(O)cc1C(=O)O	0	0	-	-	0	-	-	-
N=c1oc2cc(O)ccc2cc1C(=O)Nc1ccc(Cl)cc1	0	0	0	0	49.9	0	0	0
O=C(CSc1nnc(-c2ccncc2)n1-c1ccccc1)Nc1ccc(C(=O)O)cc1	0	0	0	0	0	0	-	-
O=C(COC(=O)C1CC2C=CC1C2)Nc1c(Br)cc([N+](=O)[O-])cc1Br (stereo unspecified)	-	0	0	-	0	-	-	-
COC(=O)c1cccc2nc3c(C(C)O)cccc3nc12 (stereo unspecified)	0	0	0	0	50.0	0	0	0
